Pf apPOL inh: Pf-apPOL inhibitors, biochemical, fluorescence. Recombinant Pf-apPOL, molecular beacon fluorescence, 1.5 h. inhibition, % at 10 µM. 210,000 tested, 0.25% active. AID 1794808, 2022
mHTT CaM bind: mutant huntingtin-calmodulin interaction inhibitors – biochemical, AlphaScreen, primary screen | 190,000 tested, 3.6% active | P42858 | AID 1671202, 2021 | inhibition, % at 15 µM | AlphaScreen His-mHTT/GST-CaM binding, luminescence
Numbers stand for hits; n = inactive; x = no result shown; ! = not active in a repeat. In the library only some 3.5% were active in any assay of this set; here they are far more common. No stated cut-off is given here; in the data, active means inhibition above about 50%; inactive means the rest.

SMILES	Pf apPOL inh	mHTT CaM bind
COc1ccc([N+](=O)[O-])cc1NC(=O)c1cc(-c2ccc(OC)c(OC)c2)nc2ccccc12	n	n
O=C(Nc1c2c(nn1-c1ccc(F)cc1)CSC2)C1CCCC1	n	57
CCN(CC)c1ccc(Nc2nc(-c3ccc(OC)cc3)cs2)cc1	n	80
COc1c(C(=O)N2CCN(c3ccccc3F)CC2)sc2cccc(F)c12	n	n
O=C(c1ccccc1)N1CCCC2(CC(c3cccc(Cl)c3)=CO2)C1 (centres undefined)	n	96
O=C(Nc1nnc(C2CCCC2)s1)c1ccco1	x	n
O=C(c1cc(F)ccc1Cl)N1CCc2c(nc3cc[nH]n3c2=O)C1	n	n
O=C(Cn1nnc(-c2ccccc2)n1)Nc1cccc([N+](=O)[O-])c1	n	n
COc1ccccc1C1CC(c2ccc(F)cc2)=NN1C(=O)CN1CCCCC1 (centres undefined)	n	100.2
COc1ccc(-c2[nH]ncc2-c2ccc(F)cc2)c(O)c1	n	n
Clc1ccccc1CN1CCc2c([nH]c3ccccc23)C1	n	94.9
CCOCCCNC(=O)C1c2ccccc2C(=O)N(C)C1c1cccs1 (centres undefined)	n	n
O=C(NCc1cccs1)c1ccc(S(=O)(=O)NCc2ccc3c(c2)OCO3)o1	n	n
O=C1CC(c2noc(C3CCC3)n2)CN1c1ccccc1 (centres undefined)	n	n
CC(C)(c1ccccc1)c1ccc(OCC(=O)N2CCOCC2)cc1	n	n
Cn1cc(CC(=O)NCc2cccs2)c2ccccc21	n	n
COc1ccc(-c2nn(-c3ccccc3)cc2CO)cc1[N+](=O)[O-]	n	n
Cc1noc(C2CN(C(=O)NC(C)C)CC23CCOCC3)n1 (centres undefined)	n	n
COc1c(Br)cc(Br)cc1/C=C1/C(=O)N(c2ccccc2)N=C1C	n	69.0
Cc1ccc(CC(=O)N2CCc3[nH]nc(C(=O)N4CCCCC4)c3C2)cc1	n	n
COc1ccc(OC)c(NC(=O)Cn2nc3c(cc2=O)CC(C)CC3)c1 (centres undefined)	n	n
COc1cc(C2Oc3c(OC)cccc3C3CC(c4ccco4)=NN32)cc(OC)c1OC (centres undefined)	n	n
COc1ccccc1NC(=O)C1CC(=O)N(C)C(=Nc2ccc(Cl)cc2)S1 (centres undefined)	n	n
O=C(Nc1nnc(C2CC2)o1)c1ccc(S(=O)(=O)N2CCCc3ccccc32)cc1	n	67.0!
Cc1n[nH]c(C)c1S(=O)(=O)O	n	n
SMILES	Pf apPOL inh	mHTT CaM bind
O=C1C=CC(=NS(=O)(=O)c2ccccc2)C=C1Br	n	57
Cc1ccc(C)n1-c1ccc(Cc2ccncc2)cc1	n	65
CC(=O)c1cc(C#N)c(SC/C=C/c2ccccc2)nc1C	n	97
O=C1NC2(Nc3sc4c(c31)CCCC4)C(=O)Nc1ccccc12 (centres undefined)	n	n
O=C(NCc1ccc2c(c1)OCO2)c1cc2n(n1)C(C(F)(F)F)CC(c1ccc(Cl)cc1)N2 (centres undefined)	n	n
CCSc1nnc(NC(=O)Cc2csc(Nc3cccc(C(F)(F)F)c3)n2)s1	n	n
COc1cc(OC)c2c(-c3ccccc3)cc(=O)oc2c1C(CCN1CCCC1)c1ccc2c(c1)OCO2 (centres undefined)	n	100
CN(Cc1ccccc1)C(=O)C1CCN(c2nnc(-c3ccccc3)o2)CC1	n	n
Nc1c(N)c(N)c(N)c(N)c1N	x	64
Cc1nc(-c2cnccn2)nc2c1CCC(=O)N2Cc1ccncc1	58.6	59.8
O=C(c1ccccc1)N1CCN(c2ccc(F)cc2[N+](=O)[O-])CC1	n	n
Cc1cc2c(c(=O)o1)C(c1c(Cl)cccc1Cl)C(C#N)=C(N)O2 (centres undefined)	n	n
CN1CCN(c2c([N+](=O)[O-])c(=O)n(C)c3ccccc23)CC1	n	n
CCc1nccn1Cc1nc(-c2ccc(C)c(C)c2)no1	n	n
c1ccc(-c2noc(C3CNC3)n2)cc1	n	n
O=C(Nc1nnc(C2CC(=O)N(c3ccccc3)C2)o1)c1cccc(Cl)c1 (centres undefined)	n	61.3
O=C(/C=C/c1cn(-c2ccccc2)nc1-c1cccnc1)c1cccs1	n	52
Oc1c(-c2ccccc2)c2nc3ccccc3nc2c2ccccc12	x	n
Cc1nn(CCCC(=O)Nc2cc(Oc3ccccc3)cc([N+](=O)[O-])c2)c(C)c1[N+](=O)[O-]	n	96.0
O=C(NC(c1cccc(F)c1)c1ccc2cccnc2c1O)c1ccccc1 (centres undefined)	n	100
CCOC(=O)C1CCN(CC(O)COc2ccccc2C(C)C)CC1 (centres undefined)	n	n
COc1ccc(OC)c(C(O)CN2CCN(c3ccc(C)cc3)CC2)c1 (centres undefined)	n	n
Cc1c(C)n(CC(O)CN2CCCCCC2)c2ccccc12 (centres undefined)	n	n
O=C(Nc1nnc(C2CC(=O)N(c3ccc(F)cc3)C2)o1)c1cccc(Cl)c1 (centres undefined)	n	n
COc1cc(OC)cc(C2=Cc3ccccc3C(CC(=O)c3ccco3)N2c2ccc(-c3ccc(C(N)=O)cc3)cc2)c1 (centres undefined)	n	100
SMILES	Pf apPOL inh	mHTT CaM bind
CCOCN(C(=O)CSc1nc2ccccc2[nH]1)c1c(C)cccc1CC	n	n
Cn1c(=O)c2c(nc3n(-c4ccccc4)c(-c4ccccc4)cn23)n(C)c1=O	n	n
O=C(CSc1cccs1)NC1=NN(c2ccccc2)C(=O)C1	n	82
CCn1cc(Cn2cc(N)cn2)c(C)n1	x	n
CC(=O)Nc1nc2ccccc2n1CCN(C)C	n	n
O=C(Cn1cnc2c(oc3ccccc32)c1=O)Nc1cc(F)ccc1F	n	n
COc1ccc(Nc2nc(-c3ccc(F)cc3F)cs2)cc1	n	n
c1ccc(Cc2c[nH]c3ccccc23)cc1	n	61
O=C(Cc1csc(SCC(=O)c2cccs2)n1)Nc1ccc(F)c(Cl)c1	n	n
COc1ccc(C(=O)N2CC(=O)Nc3ccc(Cl)cc3C2c2ccc(F)cc2)c(OC)c1 (centres undefined)	n	n
O=C(C1COCC(=O)N1Cc1ccccc1)N1CCN(c2ncccn2)CC1 (centres undefined)	n	n
CCNC(=O)C1CC(c2ccccc2)CN(C(=O)c2ccccc2)C1 (centres undefined)	n	n
O=c1c2cn[nH]c2nc(SCc2cccc([N+](=O)[O-])c2)n1-c1ccc(Cl)cc1	n	n
Cc1oc(C2CCN(C(=O)C(C)C)CC2)nc1C(=O)N(C)C	n	n
Cc1cccc(C2=NN(c3ccc(Br)cc3)[C@@H](C(=O)N3CCOC3=O)[C@@H]2c2ccc([N+](=O)[O-])cc2)c1	n	50
COc1cccc(/C=c2\sc3nc(-c4ccccc4)nn3c2=O)c1	n	n
CC(C)(C)CC(C)(C)c1ccc(OCC(O)C[N+]2(C)CCCC2)cc1 (centres undefined)	n	n
COc1ccc(N)cc1-n1c(C)ccc1C	n	76
CCN(CC)S(=O)(=O)c1cc(C(=O)O)ccc1C	n	n
CCOc1ccc2sc(C=NCc3ccc(OC)cc3)c(O)c2c1	n	55.0
CCOc1ccc2cc(-c3cc4c(c(C)n3)c(=O)oc3cc(OCC)ccc34)c(=O)oc2c1	n	n
COc1ccc(NS(=O)(=O)c2ccc(NC(=O)c3cc(Br)ccc3O)cc2)nn1	n	n
